Potency data for nine compounds are collected here from PubChem BioAssay (Tox21).

Records with an inconclusive call do not appear. Calls of active or inactive are those of the source. Unless noted, calls come from the whole dose curve.

In test [1] the target is Gonadotropin-releasing hormone receptor (Homo sapiens) (UniProt P30968). The test is described as follows: Human gonadotropin-releasing hormone receptor (GnRHR) small molecule agonists, calcium flux assay in GnRHR-HEK293 cells (AID 1920063). Note: nearly all actives have a fitted effect of over 35% in size. Note: potency is the fitted concentration of half-maximal effect. An outline of the steps:
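Agonist activity was measured as intracellular calcium flux in HEK293 cells engineered to stably express human GnRHR. After dye loading for 1 hour at 37 C, compounds in DMSO were added and fluorescence was followed for 3 minutes.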

The target of test [2] is KiSS-1 receptor (Homo sapiens) (UniProt Q969F8). The test can be described thus: Human kisspeptin (KISS1R) small molecule agonists, calcium flux assay in KISS1R-HEK293 cells (AID 1920064; active = well fitted activation curve with a large enough effect in the repeat runs; note: potency is the fitted concentration of half-maximal effect). The essentials:
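Agonist activity is monitored as intracellular calcium rise in engineered HEK293 cells carrying human KISS1R. Cells are dye-loaded for 1 h at 37 C before compound addition, and fluorescence is recorded for 3 min.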
(A change in cytosolic calcium serves as a functional read-out for many receptors and channels.)

Test [3] in a line: G protein-coupled receptor (GPCR) small molecule agonists, calcium flux assay: HEK293 wild type cell line counter screen (AID 1920065). An outline of the steps:
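Seed cells, incubate 18 h (37 C, 5% CO2); add calcium dye, 1 h at 37 C; pin-transfer compounds, ATP control or DMSO; read fluorescence 480/540 nm each second for 3 min.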

A short description of test [4]: p53 small molecule agonists, cell-based qHTS assay with human liver microsomes (AID 1963577). An outline of the steps:
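p53RE-bla cells, 4,000/well, compound added after 5 h, with human liver microsomes 0.5 mg/mL and NADPH 0.5 mg/mL final; 16 h at 37 C, then LiveBLAzer 2 h RT, fluorescence.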
(In general: Quantitative high-throughput screening tests each substance at several concentrations.)

The nature of test [5]: p53 small molecule agonists, cell-based qHTS assay with rat liver microsomes (AID 1963578). The essentials: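 p53RE-bla cells, 4,000/well, pre-incubated 5 h, then given compounds plus rat liver microsomes (0.5 mg/mL final) and NADPH (0.5 mg/mL final). Incubation 16 h at 37 C; beta-lactamase reporter read by LiveBLAzer fluorescence after 2 h at room temperature.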
Test [6] is described as follows: p53 small molecule agonists, cell-based qHTS assay with human liver microsomes: qHTS cell viability counter screen (AID 1963579). Note: nearly all actives have a fitted effect of over 45% in size. The essentials: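 p53RE-bla cells, 4,000/well, dosed 5 hours after plating, with human liver microsomes (0.5 mg/mL final) plus NADPH (0.5 mg/mL final), 16 hours at 37 C. Viability read as CellTiter-Glo luminescence after 30 min at room temperature.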

Test [7] is described as follows: p53 small molecule agonists, cell-based qHTS assay with rat liver microsomes: qHTS cell viability counter screen (AID 1963580). Note: nearly all actives have a fitted effect of over 45% in size. An outline of the steps: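 Counter screen for cytotoxicity under metabolic activation: rat liver microsomes and NADPH, 0.5 mg/mL final each, added with compounds to p53RE-bla HCT-116 cells; 16 h at 37 C, then ATP luminescence read.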
Test [8] is described as follows: p53 small molecule agonists, cell-based qHTS assay: qHTS cell viability counter screen (AID 1963581). Note: nearly all actives have a fitted effect of over 45% in size. An outline of the steps: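 Viability was counter-screened in parallel with the p53 agonist reporter by measuring intracellular ATP luminescence in the same HCT-116 p53RE-bla wells after 16 h compound treatment at 37 C.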
The target in test [9] is 5-hydroxytryptamine receptor 2A (Homo sapiens) (UniProt P28223). The test is described as follows: 5-hydroxytryptamine receptor 2A (HTR2A) small molecule antagonists, cell-based qHTS assay (AID 1963586). Note: nearly all actives have a fitted effect of over 45% in size. Note: potency is the fitted concentration of half-maximal effect. The essentials:
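CHO cells stably expressing human HTR2A were plated for 18 h at 37 C, then loaded with calcium dye for 1 h. Compounds were preincubated 5 min at room temperature before DOI (4 nM solution) was added. Kinetic fluorescence was read for 3 min.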

The target of test [10] is Muscarinic acetylcholine receptor M1 (Homo sapiens) (UniProt P11229). The test can be described thus: Cholinergic receptor muscarinic 1 (CHRM1) small molecule antagonists, cell-based qHTS assay (AID 1963588). Note: nearly all actives have a fitted effect of over 40% in size. The essentials:
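Compounds were tested at 15 concentrations in three independent runs. Dye-loaded CHRM1-CHO cells were exposed 5 min at room temperature before stimulation by acetylcholine added at 50nM. Intracellular calcium was read kinetically on FDSS for 3 min.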

A short description of test [11]: cAMP Responsive Elements (CRE) small molecule agonists, cell-based qHTS assay (AID 1963590). An outline of the steps:
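Cells carrying a CRE-driven beta-lactamase reporter (HEK 293T) are seeded, incubated overnight (18 h), and treated with test compounds for 3 h at 37 C; reporter activity is then detected with a FRET substrate after 2 h at room temperature.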

The target of test [12] is 5-hydroxytryptamine receptor 2A (Homo sapiens) (UniProt P28223). The test is described as follows: 5-hydroxytryptamine receptor 2A (HTR2A) small molecule agonists, cell-based qHTS assay (AID 1963587). Note: nearly all actives have a fitted effect of over 30% in size. Note: potency is the fitted concentration of half-maximal effect. The essentials:
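HTR2A-CHO cells, plated 18 h at 37 C/5% CO2, dye-loaded 1 h at 37 C; compounds in DMSO added by pin tool (agonist mode). Intracellular calcium flux read as kinetic fluorescence on FDSS over 2 min at 1 s intervals.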

Test [13] concerns the target Muscarinic acetylcholine receptor M1 (Homo sapiens) (UniProt P11229). The test is described as follows: Cholinergic receptor muscarinic 1 (CHRM1) small molecule agonists, cell-based qHTS assay (AID 1963589). Note: nearly all actives have a fitted effect of over 35% in size. An outline of the steps: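 Cells were plated and incubated 18 h at 37 C/5% CO2, loaded with calcium dye for 1 h at 37 C, then treated with compounds in DMSO. Fluorescence was recorded kinetically at 1 sec intervals.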

For test [14], the target named is Beta-2 adrenergic receptor (Homo sapiens) (UniProt P07550). The test is described as follows: Adrenergic beta2 receptor (ADRB2) small molecule antagonists, cell-based qHTS assay (AID 1963592). Note: series mostly up to about 92 µM; nearly all actives have a fitted effect of over 50% in size. The essentials:
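Assay format: CHO-ADRB2 cells, 18-20hr seeding at 37C/5% CO2, then compound plus 1nM isoproterenol agonist mix for 0.5hr RT. Homogeneous time-resolved fluorescence cAMP detection after 1hr, expressed as 665/615 nm ratio.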

Test [15] has as its target D(2) dopamine receptor (Homo sapiens) (UniProt P14416). The test can be described thus: Dopamine D2 receptor (DRD2) small molecule agonists, cell-based qHTS assay (AID 1963594). Note: nearly all actives have a fitted effect of over 35% in size. An outline of the steps: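 HEK293 cells stably expressing DRD2 were cultured 24 h at 37 C, then given Ro20-1724 (0.1 mM final) and compounds for 10 min at room temperature. NKH477 (200nM) was then added for 30 min. cAMP was read by HTRF.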

The target in test [16] is Beta-2 adrenergic receptor (Homo sapiens) (UniProt P07550). The test is described as follows: Adrenergic beta2 receptor (ADRB2) small molecule agonists, cell-based qHTS assay (AID 1963593).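 Note: CHO cells stably overexpressing human ADRB2.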 An outline of the steps:
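CHO cells stably over-expressing ADRB2 were plated overnight at 37C, then dosed with compounds plus a stimulation mix containing 100uM IBMX and 25uM Ro-20-1724 for 0.5hr at room temperature. cAMP was measured by HTRF competition, 1hr.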

In test [17] the target is D(2) dopamine receptor (Homo sapiens) (UniProt P14416). The test can be described thus: Dopamine D2 receptor (DRD2) small molecule antagonists, cell-based qHTS assay (AID 1963595; active = well fitted inhibition curve with a large enough effect in the signal ratio in the repeat runs, with a control signal flat; the % refers to the signal ratio; note: potency is the fitted concentration of half-maximal effect). The essentials: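 Cells were plated and grown for 24 h at 37 °C. Ro20-1724 (0.1 mM final) went in first, then compound for 10 min. NKH477 (200 nM) with quinpirole (12 nM) followed for 30 min at RT, then HTRF detection reagents for 1 h.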
D(2) dopamine receptor (Homo sapiens), sequence (P14416 whole entry, looked up): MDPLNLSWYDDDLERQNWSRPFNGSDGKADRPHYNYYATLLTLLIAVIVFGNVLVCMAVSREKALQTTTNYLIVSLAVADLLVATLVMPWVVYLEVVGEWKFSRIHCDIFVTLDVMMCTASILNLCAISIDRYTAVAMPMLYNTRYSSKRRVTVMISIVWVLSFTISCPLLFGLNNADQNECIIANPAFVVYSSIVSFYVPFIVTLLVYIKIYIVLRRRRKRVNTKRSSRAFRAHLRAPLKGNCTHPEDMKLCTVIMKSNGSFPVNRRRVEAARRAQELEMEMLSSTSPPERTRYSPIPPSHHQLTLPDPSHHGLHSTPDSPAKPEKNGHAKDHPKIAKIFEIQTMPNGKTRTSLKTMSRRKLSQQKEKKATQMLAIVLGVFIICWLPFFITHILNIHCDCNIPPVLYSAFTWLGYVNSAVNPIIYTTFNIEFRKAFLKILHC

A short description of test [18]: p53 small molecule agonists, cell-based qHTS assay (AID 1963582; active = well fitted activation curve with a large enough effect in the signal ratio in the repeat runs, not every such curve was filed as active; the % refers to the signal ratio). An outline of the steps:
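Cells carrying a p53-responsive bla reporter are treated with test compounds for 16 h at 37 C; beta-lactamase activity is then detected with LiveBLAzer B/G FRET substrate after 2 h at room temperature.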

Test [19] is described as follows: cAMP Responsive Elements (CRE) small molecule antagonists, cell-based qHTS assay (AID 1963591; active = well fitted inhibition curve with a large enough effect in the signal ratio in the repeat runs, not every such curve was filed as active; the % refers to the signal ratio). An outline of the steps: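 Cells (CRE-bla HEK 293T, DMEM with 10% dialyzed FBS and 25 mM HEPES) are seeded and incubated 18 h. Compounds are added with NKH477 agonist at 0.25 uM final for 3 h, then FRET substrate for 2 h.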

5-hydroxytryptamine receptor 2A (Homo sapiens), sequence (P28223 whole entry, looked up): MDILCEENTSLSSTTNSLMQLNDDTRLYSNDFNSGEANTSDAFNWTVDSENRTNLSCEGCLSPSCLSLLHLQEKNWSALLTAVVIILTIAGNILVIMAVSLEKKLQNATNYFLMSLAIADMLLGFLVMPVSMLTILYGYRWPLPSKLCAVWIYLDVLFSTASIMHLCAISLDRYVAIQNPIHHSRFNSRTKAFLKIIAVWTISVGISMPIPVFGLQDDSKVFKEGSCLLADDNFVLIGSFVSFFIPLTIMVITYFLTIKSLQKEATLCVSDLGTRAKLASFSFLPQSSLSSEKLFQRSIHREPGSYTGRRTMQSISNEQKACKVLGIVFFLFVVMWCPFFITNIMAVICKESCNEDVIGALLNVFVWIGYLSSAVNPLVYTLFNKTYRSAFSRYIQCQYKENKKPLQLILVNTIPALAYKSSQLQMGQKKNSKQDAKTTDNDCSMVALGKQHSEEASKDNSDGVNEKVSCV
Beta-2 adrenergic receptor (Homo sapiens), sequence (P07550 whole entry, looked up): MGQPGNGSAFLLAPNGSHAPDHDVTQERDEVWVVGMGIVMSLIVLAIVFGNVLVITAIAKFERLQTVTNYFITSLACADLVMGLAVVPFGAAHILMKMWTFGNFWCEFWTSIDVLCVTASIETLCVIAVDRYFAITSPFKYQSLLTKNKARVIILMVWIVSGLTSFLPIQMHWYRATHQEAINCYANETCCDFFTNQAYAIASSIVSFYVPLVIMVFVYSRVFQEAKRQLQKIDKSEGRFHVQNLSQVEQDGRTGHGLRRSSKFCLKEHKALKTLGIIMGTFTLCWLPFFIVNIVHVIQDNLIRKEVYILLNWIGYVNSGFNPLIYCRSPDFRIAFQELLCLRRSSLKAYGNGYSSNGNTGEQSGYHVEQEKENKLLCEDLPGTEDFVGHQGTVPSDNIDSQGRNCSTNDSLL
Muscarinic acetylcholine receptor M1 (Homo sapiens), sequence (P11229 whole entry, looked up): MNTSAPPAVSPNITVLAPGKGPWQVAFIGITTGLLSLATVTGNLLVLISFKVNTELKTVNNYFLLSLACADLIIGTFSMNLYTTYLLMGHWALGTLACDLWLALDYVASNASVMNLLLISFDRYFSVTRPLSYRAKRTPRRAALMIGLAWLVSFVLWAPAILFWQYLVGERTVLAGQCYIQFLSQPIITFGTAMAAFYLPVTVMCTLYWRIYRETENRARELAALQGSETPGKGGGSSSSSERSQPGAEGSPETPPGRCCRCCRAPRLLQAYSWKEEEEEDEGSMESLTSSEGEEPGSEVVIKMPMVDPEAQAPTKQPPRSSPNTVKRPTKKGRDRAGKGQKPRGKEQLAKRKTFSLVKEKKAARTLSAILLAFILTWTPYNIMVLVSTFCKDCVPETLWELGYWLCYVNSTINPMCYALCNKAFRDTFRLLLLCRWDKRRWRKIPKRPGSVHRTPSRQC
Gonadotropin-releasing hormone receptor (Homo sapiens), sequence (P30968 whole entry, looked up): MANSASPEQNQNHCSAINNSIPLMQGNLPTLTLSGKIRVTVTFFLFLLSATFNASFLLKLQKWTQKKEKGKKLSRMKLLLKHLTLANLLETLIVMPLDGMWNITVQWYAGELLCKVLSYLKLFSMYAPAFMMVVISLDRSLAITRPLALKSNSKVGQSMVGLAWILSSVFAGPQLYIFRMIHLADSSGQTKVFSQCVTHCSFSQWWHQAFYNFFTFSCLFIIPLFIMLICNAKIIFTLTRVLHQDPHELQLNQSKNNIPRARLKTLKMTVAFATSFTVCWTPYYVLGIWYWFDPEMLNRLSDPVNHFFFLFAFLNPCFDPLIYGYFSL
KiSS-1 receptor (Homo sapiens), sequence (Q969F8 whole entry, looked up): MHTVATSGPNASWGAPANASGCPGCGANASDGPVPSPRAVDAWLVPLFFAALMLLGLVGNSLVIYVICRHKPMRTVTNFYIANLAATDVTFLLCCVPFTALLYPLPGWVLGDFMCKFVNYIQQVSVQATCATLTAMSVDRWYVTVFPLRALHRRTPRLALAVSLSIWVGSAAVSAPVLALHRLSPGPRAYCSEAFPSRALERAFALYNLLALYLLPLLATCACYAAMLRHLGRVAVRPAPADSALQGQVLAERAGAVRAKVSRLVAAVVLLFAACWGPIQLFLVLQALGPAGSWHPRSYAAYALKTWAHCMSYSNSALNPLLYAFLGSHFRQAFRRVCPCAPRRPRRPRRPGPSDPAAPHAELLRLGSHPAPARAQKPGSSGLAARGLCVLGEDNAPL

With `N#CCCC(Br)(C#N)CBr` (stereo not given), the Potency in test [1] is 38.9 µM (active); in [2], 54.9 µM (active). In addition, the Potency entry in test [3], in test [4], in test [5], in test [6], in test [7] and in test [8] was “inactive” throughout. The Potency result in test [9], in [10] and in test [11] was “inactive” in each case.
For `CN1CCc2cc3c(cc2C1O)OCO3` (stereo not given), the Potency entry in test [1], in [2], in test [3], in [6], in test [7] and in test [8] was “inactive” in each case. Also, the Potency result in [9], in test [12], in test [13], in test [14] and in test [15] was “inactive” in each case.
In the case of `C=CC(=O)OCCCCO`, the Potency entry in [1], in test [2], in [3], in test [6], in test [8] and in test [9] was “inactive” throughout. Besides, the Potency result in test [12], in test [10], in test [13], in test [14], in [16] and in test [15] was “inactive” throughout.
As for `c1cc[c]([Hg][c]2ccccc2)cc1`, the Potency entry in [1], in test [2], in [3], in test [4], in [5] and in [9] was “inactive” in each case. For the same compound, the Potency result in test [12], in [10] and in [15] was “inactive” throughout. In addition, the Potency in [17] is 4.33 µM (active).
For `CC(C)(C)C(O)C(Oc1ccc(-c2ccccc2)cc1)n1cncn1` (stereo not given), the Potency entry in test [1], in test [2], in [3], in test [4], in [5] and in test [6] was “inactive” each time. Besides, the Potency result in test [8], in test [18], in test [9], in [12], in test [10] and in test [13] was “inactive” each time. For the same compound, the Potency result in [19], in [14] and in test [15] was “inactive” each time.
With `CC(c1ccc(O)cc1)(c1ccc(O)cc1)c1ccc(O)cc1`, the Potency result in test [1], in test [2], in test [3], in test [5], in [6] and in [7] was “inactive” throughout. Besides, the Potency entry in test [10], in test [13], in test [14], in [16], in [15] and in [17] was “inactive” each time. Further, the Potency is 23.7 µM (active) in test [9] and 49 µM (active) in test [12].
On to `O=c1[nH]c2ccccc2n1CCCN1CCC(n2c(=O)[nH]c3cc(Cl)ccc32)CC1`, for which the Potency entry in test [1], in test [2], in test [3], in [5], in test [6] and in test [7] was “inactive” each time. Further, the Potency entry in [8] was “inactive”.
In the case of `N#CN`, the Potency entry in test [1], in test [2], in test [3], in [6], in [7] and in [8] was “inactive” in each case. The Potency entry in test [12], in [10], in test [13], in test [11], in [14] and in [16] was “inactive” throughout. In addition, the Potency entry in test [15] and in test [17] was “inactive” throughout.
Consider `CCCN(CCCl)c1c([N+](=O)[O-])cc(C(F)(F)F)cc1[N+](=O)[O-]`, for which the Potency result in test [1], in test [2], in [3], in [4], in test [5] and in [6] was “inactive” in each case. Further, the Potency entry in test [7], in test [8], in [18], in [9], in [12] and in [13] was “inactive” in each case. The Potency entry in test [19], in [16], in test [15] and in test [17] was “inactive” each time.
